Results filed as inconclusive are left out. Calls of active or inactive are those of the source. Unless noted, the call rests on the fitted dose curve; in most records, active means well fitted curve in the direction sought with a large enough effect in the repeat runs; inconclusive means weak or mixed curves; inactive means no such curve, though single readings can be large; an effect the other way counts as inactive or inconclusive.
Tests used:
[1] = qHTS assay for small molecule agonists of the p53 signaling pathway (AID 651631; calls by dose curve; further: nearly all actives have a fitted effect of over 15% in size)
In short: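 Beta-lactamase reporter activity under p53 response elements was quantified in HCT-116 cells by FRET fluorescence, following 16 h incubation with test compounds at 37 °C and 2 h substrate development at room temperature.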

[2] = qHTS assay for small molecules that induce genotoxicity in human embryonic kidney cells expressing luciferase-tagged ATAD5 (AID 651632); further: nearly all actives have a fitted effect of over 15% in size
In short: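 HEK293T cells carrying luciferase-tagged ATAD5 were given compound or DMSO vehicle and incubated 16 hr at 37C, 5% CO2. Luciferase activity was read after 30 min at room temperature with Amplite; a rise signals genotoxic stress.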

[3] = qHTS assay for small molecule agonists of the p53 signaling pathway - cell viability (AID 651633; calls by dose curve;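 further: p53RE-bla HCT reporter cells with a stable beta-lactamase p53 reporter; series mostly up to about 83 µM; nearly all actives have a fitted effect of over 30% in size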)
In short: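 p53RE-bla cells, seeded at 4,000 per well and rested 5 h at 37 C/5% CO2, received compounds in DMSO for 16 h at 37 C. CellTiter-Glo was then added, and luminescence was read after 30 min at room temperature to gauge cytotoxicity.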

[4] = qHTS assay for small molecules that induce genotoxicity in human embryonic kidney cells expressing luciferase-tagged ATAD5 - cell viability (AID 651634; calls by dose curve; further: nearly all actives have a fitted effect of over 25% in size)
In short: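 HEK293T cells carrying luciferase-tagged ATAD5, 2,000 cells/well, exposed to compound for 15.5 hr at 37C. Viability read as live-cell protease activity by CellTiter-Fluor fluorescence after 30 min at 37C.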

[5] = qHTS assay for small molecule disruptors of the mitochondrial membrane potential - cell viability (AID 720634; calls by dose curve;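 further: human HepG2 liver cancer cells; series mostly up to about 83 µM; nearly all actives have a fitted effect of over 20% in size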)
In short: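 HepG2 cells, 2,000 per well, attached overnight, then treated 1 hr at 37 C, 5% CO2. Viability read as ATP by CellTiter-Glo luminescence after 30 min at room temperature. Read in the same wells as the m-MPI membrane-potential dye assay.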

[6] = qHTS assay for small molecule disruptors of the mitochondrial membrane potential (AID 720635)
In short: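 HepG2 cells (2,000/well) attached overnight at 37C, then took compound for 1 hr at 37C, 5% CO2. Mito-MPS dye was added for 30 min; fluorescence was read at 490/535 nm (monomers) and 540/590 nm (aggregates).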

[7] = qHTS assay to test for compound auto fluorescence at 590 nm (red) in HepG2 cells (AID 720674)
In short: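 Compound auto-fluorescence is scored relative to Rose Bengal sodium, measured at 540/590 nm in live HepG2 cultures after 1 hr compound contact (37 C, 5% CO2).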

[8] = qHTS assay to test for compound auto fluorescence at 535 nm (green) in HepG2 cells (AID 720675)
[9] = qHTS assay to test for compound auto fluorescence at 460 nm (blue) in HEK293 cells (AID 720678)
In short: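 Intrinsic compound fluorescence is recorded in live HEK293 cultures after overnight incubation at 37C, 5% CO2, using excitation 405 nm and emission 460 nm. Values are referenced to triamterene.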

[10] = qHTS assay to test for compound auto fluorescence at 590 nm (red) in HEK293 cells (AID 720679)
In short: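 Red autofluorescence, HEK293 cells: 2,000 cells/well; attach 4-5 hr 37C; add 23 nL cpd or DMSO; incubate o/n 37C 5% CO2; read Ex540/Em590; Rose Bengal sodium reference.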

[11] = qHTS assay to test for compound auto fluorescence at 535 nm (green) in HEK293 cells (AID 720680)
[12] = qHTS assay to test for compound auto fluorescence at 460 nm (blue) in HEK293 cell free culture (AID 720681)
In short: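 Test compounds were pinned into cell-free culture medium (DMEM with 10% FBS) and fluorescence was read directly at Ex/Em 405/460 nm. Signals were expressed as fluorescence equivalents of triamterene, with DMSO vehicle as control.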

[13] = qHTS assay to test for compound auto fluorescence at 535 nm (green) in HEK293 cell free culture (AID 720682)
In short: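 Each library compound, or DMSO control, is added by pintool to medium alone, comprising DMEM and 10% FBS. Emission at 535 nm following 485 nm excitation is quantified against fluorescein.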

[14] = qHTS assay to test for compound auto fluorescence at 590 nm (red) in HEK293 cell free culture (AID 720683)
In short: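 Tox21 10K library compounds were pinned into cell-free DMEM with 10% FBS and fluorescence was read at excitation 540 nm. Activity is expressed as Rose Bengal sodium equivalency.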

[15] = qHTS assay to test for compound auto fluorescence at 590 nm (red) in HepG2 cell free culture (AID 720684)
In short: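 Red fluorescence (540 nm excitation, 590 nm emission) was measured after compound transfer into cell-free MEM supplemented with 10% FBS. Values are equivalencies against Rose Bengal sodium.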

[16] = qHTS assay to test for compound auto fluorescence at 460 nm (blue) in HepG2 cell free culture (AID 720685)
In short: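 Compound (23 nL) or DMSO pinned into cell-free MEM with 10% FBS; blue fluorescence read at 405/460 nm excitation/emission, expressed as auto-fluorescence equivalency to triamterene.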

[17] = qHTS assay to test for compound auto fluorescence at 535 nm (green) in HepG2 cell free culture (AID 720686)
[18] = qHTS assay to test for compound auto fluorescence at 460 nm (blue) in HepG2 cells (AID 720687)
In short: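 Cells (2,000/well in MEM with 10% FBS) attached overnight at 37 C, then were exposed to compound or DMSO for 1 hr at 37 C, 5% CO2. Fluorescence read at Ex/Em 405/460 nm, expressed as triamterene-equivalent signal.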

[19] = molecular target: Glucocorticoid receptor (Homo sapiens) (UniProt P04150); test: qHTS assay to identify small molecule agonists of the glucocorticoid receptor (GR) signaling pathway (AID 720691; active means well fitted activation curve with a large enough effect in the signal ratio in the repeat runs, not every such curve was filed as active; the % refers to the signal ratio)
In short: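 GR-bla HeLa cells carrying a GRE-driven beta-lactamase reporter, exposed to compounds for 18 h at 37 C. Reporter activation read as fluorescence after 2 h with LiveBLAzer B/G FRET substrate at room temperature.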

[20] = molecular target: Glucocorticoid receptor (Homo sapiens) (UniProt P04150); test: qHTS assay to identify small molecule antagonists of the glucocorticoid receptor (GR) signaling pathway (AID 720692; active means well fitted inhibition curve with a large enough effect in the signal ratio in the repeat runs, not every such curve was filed as active; the % refers to the signal ratio)
In short: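 GR-bla HeLa cells carrying a GRE-driven beta-lactamase reporter received compound after 4 h plating, then dexamethasone (5 nM final). After 18 h at 37C, the FRET substrate was loaded for 2 h at room temperature and fluorescence read.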

[21] = qHTS assay to identify small molecule antagonists of the glucocorticoid receptor (GR) signaling pathway - cell viability counter screen (AID 720693); further: nearly all actives have a fitted effect of over 55% in size
[22] = qHTS assay for identifying genotoxic compounds that show differential cytotoxicity against isogenic chicken DT40 cell lines with known DNA damage response pathways - wild type cell line (AID 743012); further: nearly all actives have a fitted effect of over 60% in size
In short: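 Wild-type DT40 cells (300/well) exposed to compounds for 40 hours at 37 C/5% CO2. Viability read by CellTiter-Glo luminescence after 30 min at room temperature.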

[23] = qHTS assay for identifying genotoxic compounds that show differential cytotoxicity against isogenic chicken DT40 cell lines with known DNA damage response pathways - Rev3 mutant cell line (AID 743014); further: nearly all actives have a fitted effect of over 55% in size
[24] = qHTS assay for identifying genotoxic compounds that show differential cytotoxicity against isogenic chicken DT40 cell lines with known DNA damage response pathways - Rad54/Ku70 mutant cell line (AID 743015); further: nearly all actives have a fitted effect of over 60% in size

Measured: Potency

Sequence of Glucocorticoid receptor (Homo sapiens) (P04150 whole entry, looked up): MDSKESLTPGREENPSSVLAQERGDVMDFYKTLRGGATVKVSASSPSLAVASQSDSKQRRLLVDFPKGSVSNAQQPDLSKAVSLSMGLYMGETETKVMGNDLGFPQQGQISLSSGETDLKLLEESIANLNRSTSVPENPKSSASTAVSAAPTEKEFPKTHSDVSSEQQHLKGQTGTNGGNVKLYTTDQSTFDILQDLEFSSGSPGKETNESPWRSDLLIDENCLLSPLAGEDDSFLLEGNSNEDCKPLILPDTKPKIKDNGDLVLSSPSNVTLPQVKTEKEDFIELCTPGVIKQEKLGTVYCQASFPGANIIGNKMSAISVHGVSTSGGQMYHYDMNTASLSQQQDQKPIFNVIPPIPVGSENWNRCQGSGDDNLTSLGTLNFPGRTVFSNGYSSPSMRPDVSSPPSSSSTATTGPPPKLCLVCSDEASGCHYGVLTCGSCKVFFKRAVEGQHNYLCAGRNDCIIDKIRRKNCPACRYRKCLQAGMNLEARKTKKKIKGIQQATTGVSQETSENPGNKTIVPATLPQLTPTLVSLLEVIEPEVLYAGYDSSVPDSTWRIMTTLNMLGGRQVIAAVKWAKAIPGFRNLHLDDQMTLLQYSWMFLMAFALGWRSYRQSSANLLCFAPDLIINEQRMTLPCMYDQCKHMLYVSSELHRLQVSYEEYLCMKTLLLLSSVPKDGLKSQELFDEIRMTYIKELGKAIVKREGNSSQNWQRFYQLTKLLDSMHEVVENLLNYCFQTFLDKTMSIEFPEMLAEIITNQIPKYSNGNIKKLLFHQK

CCCN1CCC[C@H](c2cccc(O)c2)C1
inactive: all assays above
